# According to PubChem BioAssay AID720489 (Milwaukee Institute for Drug Discovery, 2013):
# Some of the results follow. A number with no mark means an inactive call. Calls of active or inactive are those of the source.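 Rule for the calls: active = fluorescence interference ratio at or below 0.8 quencher or at or above a set limitenhancer; inactive = the rest.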
# Experiment: compounds quenching or enhancing NS3h-DNA Cy5 signal – biochemical, ChemBridge library, Cy5-DNA-NS3h complex, artefact control for HCV NS3 helicase inhibitor project, confirmation (AID 720489)
# Settings: Cy5-dT15 DNA/NS3h fluorescence interference counterscreen; at 100 µM
row,SMILES,fluorescence interference ratio
1,C=CCN1C(=O)/C(=C\c2cc(OC)c(O)c([N+](=O)[O-])c2)C(=O)NC1=S,0.746 (active)
2,CCN(CC)c1ccc(NC(=O)/C(=C\c2ccccc2)NC(C)=O)cc1,1.09
3,O=C1NC(=O)C(=Cc2cc([N+](=O)[O-])cc(Br)c2O)C(=O)N1,0.747 (active)
4,O=c1c2c(nc3cc(-c4cccc(F)c4)[nH]n13)CCS2,0.718 (active)
5,COc1cc(C=C2C(=O)NC(=O)NC2=O)ccc1OCCOc1ccc([N+](=O)[O-])cc1,0.667 (active)
6,CCOc1ccc(C=C2C(=O)NC(=O)NC2=O)cc1Cl,0.902
7,N#Cc1c(N)nc2sc(C(=O)Nc3ccccc3)c(N)c2c1-c1ccco1,0.783 (active)
8,O=C(NC(=S)Nc1ccc(-c2nc3cc(Cl)ccc3o2)cc1)c1ccco1,1.01
9,COc1ccc(N2C(=O)C=CC2=O)c([N+](=O)[O-])c1,0.746 (active)
10,CCN(CC)c1ccc(C=C2C(=O)N(C)C(=O)N(C)C2=O)c(O)c1,1
11,Cc1ccc(C(=O)C[n+]2cc(-c3ccccc3)n3c2CCCCC3)cc1,1.02
12,CC(C)(C)N1C(=O)NC(=O)C(=Cc2cccs2)C1=O,0.788 (active)
13,Cc1ccc(C(=O)NCCNc2ccc([N+](=O)[O-])cc2)cc1,0.955
14,COc1ccc(C(=O)Oc2ccc3oc(=O)cc(C)c3c2)cc1OC,0.772 (active)
15,COc1cc(/C(O)=C(\C#N)c2nc3ccccc3n2C)cc(OC)c1OC,0.722 (active)
